Results: PubChem BioAssay AID1210 (NMMLSC, 2008)
Calls of active or inactive are those of the source.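 Rule for the calls: active = blocks over 70% of labeled estradiol binding at 10 µM, or over a set limit at 100 nM; inactive = the rest.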

What follows are compounds tested against Estrogen receptor beta (Homo sapiens) (UniProt Q92731) (assay: displacement of fluorescent estrogen from ERbeta – cell-based, Cos7 ERbeta-GFP, flow cytometry, primary screen (AID 1210;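 note: 0% = DMSO vehicle wells and 100% = complete loss of labeled estradiol signal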)). Details: fluorescent estrogen binding, at 10 µM, stronger effect = higher value.
Estrogen receptor beta (Homo sapiens), sequence (Q92731 whole entry, looked up): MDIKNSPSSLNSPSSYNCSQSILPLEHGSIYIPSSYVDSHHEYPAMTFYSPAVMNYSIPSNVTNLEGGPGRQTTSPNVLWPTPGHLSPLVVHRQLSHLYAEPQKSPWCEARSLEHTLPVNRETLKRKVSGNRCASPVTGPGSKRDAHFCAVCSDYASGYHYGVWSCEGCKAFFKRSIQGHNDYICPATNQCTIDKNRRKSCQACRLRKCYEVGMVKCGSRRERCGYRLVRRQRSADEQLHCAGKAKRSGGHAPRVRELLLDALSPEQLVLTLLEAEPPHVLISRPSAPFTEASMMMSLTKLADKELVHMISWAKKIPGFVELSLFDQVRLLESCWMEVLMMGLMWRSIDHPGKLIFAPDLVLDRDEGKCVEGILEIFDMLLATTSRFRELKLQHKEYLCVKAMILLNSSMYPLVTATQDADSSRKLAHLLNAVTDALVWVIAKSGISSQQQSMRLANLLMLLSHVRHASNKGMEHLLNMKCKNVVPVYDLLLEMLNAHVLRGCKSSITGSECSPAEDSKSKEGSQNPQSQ

inhibition, inactive:
Cc1ccc(-c2n[nH]c(=S)n2/N=C/C=C/c2ccccc2[N+](=O)[O-])cc1 53%
O=C(NC1CC1)c1ccc2c(c1)C1C3CCC(C3)C1C(c1ccccc1)N2 (stereo not drawn) 0%
O=c1oc2c(O)c(O)cc3c(=O)oc4c(O)c(O)cc1c4c23 13%
COc1cc(C2C3C(C)N(C)C(=O)N(C)C3N(C)C(=O)N2C)ccc1O (stereo not drawn) 12%
O=C(O)C1Nc2c(C(=O)N3CCOCC3)cccc2C2C=CCC12 (stereo not drawn) 45%
COc1cc([N+](=O)[O-])cc2c1NC(c1ccc(Br)cc1)C1CC=CC21 (stereo not drawn) 17%
COc1cc2c(c([N+](=O)[O-])c1)NC(c1ccc(Br)cc1)C1CC=CC21 (stereo not drawn) 8%
CCOc1ccc(NS(=O)(=O)c2ccc3c(c2)[C@H]2C=CC[C@H]2[C@@H](c2ccc([N+](=O)[O-])cc2)N3)cc1 1%
COc1ccc(OC)c(NC(=O)c2cc(-c3ccc(C)cc3O)n[nH]2)c1 19%
CC(=O)Nc1ccc2[nH]c(C)cc(=O)c2c1 64%
COc1cccc(-c2cc(C(=O)Nc3cc(C)nn3-c3ccccc3)no2)c1 23%
CC(=O)c1ccc2c(c1)C1C=CCC1C(c1cccc([N+](=O)[O-])c1)N2 (stereo not drawn) 0%
Cc1ccc(-n2cc3c(c(C#N)c2=N)CC(C)(C)CC3=O)cc1 22%
Nc1nc2c(s1)CCc1c-2cnn1-c1ccccc1 50%
O=C(COC(=O)C1CC2C=CC1C2)NCc1ccco1 (stereo not drawn) 25%
Nc1nc(-c2ccc3c(c2)NC(=O)CO3)cs1 70%
CCOc1cc2c(c([N+](=O)[O-])c1)NC(c1ccccc1)C1CC=CC21 (stereo not drawn) 17%
COc1cc(C2CC(=O)Nc3c2ccc2ccccc32)cc(Cl)c1O (stereo not drawn) 19%
Cc1ccc2c(c1C)NC(C(=O)O)C1CC=CC21 (stereo not drawn) 3%
Cc1noc(C)c1CSCC(=O)OCC(=O)Nc1sccc1C#N 5%
COc1ccc(C(N)CCc2ccc(C)o2)cc1 (stereo not drawn) 38%
CCc1oc2c(C)c(O)ccc2c(=O)c1-c1ccc2ccccc2n1 39%
CC(=O)OC1CC(C)(C)N(OC(=O)c2ccc(N)cc2)C(C)(C)C1 30%
COc1cccc2c1NC(C(=O)O)C1CC=CC21 (stereo not drawn) 15%
CC1(C)CC(=O)C=C(NC2CC(C)(C)NC(C)(C)C2)C1 2%
O=C(Nc1ccc(O)cc1)C1CC=CCC1 (stereo not drawn) 29%
CCCCCCc1cc2c3c(c(=O)oc2cc1OCC(N)=O)CCC3 12%
O=C(O)COc1cc2oc(=O)c3c(c2cc1Cl)CCCC3 11%
O=C(O)c1ccc(Cl)c2c1C1C=CCC1C(c1ccccn1)N2 (stereo not drawn) 28%
COC(=O)c1ccc(-c2n[nH]c(=O)c3ccccc23)cc1 32%
CN(/N=C/c1cccnc1)c1cnn(-c2ccc(F)c(Cl)c2)c(=O)c1Cl 20%
CCc1cc2c3c(c(=O)oc2cc1OC)CCCC3 18%
COc1ccc(-n2c(SCC(=O)Nc3nccs3)nc3sc4c(c3c2=O)CCN(C)C4)cc1 41%
CC1=CC(C)C2(CO)COC(c3ccccc3O)C1C2C (stereo not drawn) 66%
CC1CCCC(C)N1Cc1c(O)ccc2c3c(c(=O)oc12)CCC3 (stereo not drawn) 21%
Cc1sc2ncnc(NCc3ccco3)c2c1C 39%

inhibition, active:
COc1ccc(NS(=O)(=O)c2ccc3c(c2)[C@H]2C=CC[C@H]2[C@@H](c2ccc(C(=O)O)cc2)N3)cc1 88%
CC(=O)OC1CC2(C)C(=O)CCC2C2CCc3cc(O)ccc3C12 (stereo not drawn) 95%
